Growth data for eight compounds are collected here from PubChem BioAssay (NCI).

Holding throughout (experiment): NCI-60 one-dose screen, 48 h (100 = growth as untreated, 0 = no growth, -100 = all killed)
One assay deals with DU-145 prostate. To be noted: 10 µM unless noted.
The next assay has as its system K-562 leukemia. Conditions: 10 µM unless noted.
The next assay deals with MALME-3M melanoma. Conditions: 10 µM unless noted.
Another assay deals with RXF 393 renal. Conditions: 10 µM unless noted.
The test system of the next assay is SF-268 CNS. Conditions: 10 µM unless noted.
The subject of another assay is SF-295 CNS. To be noted: 10 µM unless noted.
Another assay concerns SF-539 CNS. To be noted: 10 µM unless noted.
The subject of the next assay is UACC-257 melanoma. To be noted: 10 µM unless noted.
The next assay relates to M14 melanoma. Conditions: 10 µM unless noted.
In the next assay the test system is HCT-15 colon. Conditions: 10 µM unless noted.
Another assay relates to HT29 colon. Conditions: 10 µM unless noted.
A further assay concerns SNB-75 CNS. Conditions: 10 µM unless noted.
The test system of the next assay is SNB-19 CNS. Conditions: 10 µM unless noted.
The next assay concerns U251 CNS. To be noted: 10 µM unless noted.
The subject of another assay is PC-3 prostate. Conditions: 10 µM unless noted.
The subject of another assay is SK-MEL-5 melanoma. To be noted: 10 µM unless noted.
The subject of the next assay is UACC-62 melanoma. To be noted: 10 µM unless noted.
For another assay, the system named is SK-MEL-28 melanoma. Conditions: 10 µM unless noted.
Another assay has as its system MDA-MB-231 breast. To be noted: 10 µM unless noted.
A further assay relates to LOX IMVI melanoma. To be noted: 10 µM.

This is part of a sample that, as a whole, favours compounds with a hit. Of some 83,000 tested, about 20% had one in any assay.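 Cell lines were cultured in 96-well plates, exposed to a single compound concentration, and assessed for percent growth 48 hours later.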 Values without a mark were called inactive. Calls of active or inactive are those of the source. How the source made its calls: active means growth percent below 10; inactive means the rest.

Take `CC(C)N=C(N)/N=C(\N)Nc1ccc2ccc3ccccc3c2c1`: the growth was -89.5% (active) in the assay with DU-145 prostate; -42.3% (active) in the assay with K-562 leukemia; -89.6% (active) with MALME-3M melanoma; -89.7% (active) in the assay with RXF 393 renal; -64.7% (active) in the assay with SF-268 CNS; -89.1% (active) in the assay on SF-295 CNS. In addition, the growth was -98.9% (active) with SF-539 CNS; -79.1% (active) with UACC-257 melanoma; -76.8% (active) in the assay on M14 melanoma; -91.5% (active) in the assay with HCT-15 colon; -84.4% (active) in the assay with HT29 colon; -20.7% (active) in the assay with SNB-75 CNS. For the same compound, the growth in the assay with SNB-19 CNS was -92.6% (active); with U251 CNS, -67.9% (active); with PC-3 prostate, -7.75% (active); in the assay with SK-MEL-5 melanoma, -98.1% (active); with UACC-62 melanoma, -75.6% (active); in the assay with SK-MEL-28 melanoma it was -78.2% (active).

Take `CCCOC(=O)c1nc(N(CC2CCCCC2)C(=O)NC)sc1/N=C/c1ccccc1`: the growth in the assay on DU-145 prostate is 44.7%; in the assay with K-562 leukemia, 2.2% (active); in the assay on MALME-3M melanoma, 12.4%; in the assay with RXF 393 renal it was -8.78% (active); in the assay on SF-268 CNS, 32%; with SF-295 CNS, 15.1%. For the same compound, the growth in the assay with SF-539 CNS is -27.9% (active); with UACC-257 melanoma, 37.5%; in the assay on M14 melanoma it was 6.82% (active); in the assay with HCT-15 colon, -70.3% (active); with HT29 colon, -37.7% (active); in the assay on SNB-75 CNS, -11.1% (active). The growth with SNB-19 CNS is 24.5%; in the assay on U251 CNS, 5.96% (active); in the assay on PC-3 prostate, 25.3%; with SK-MEL-5 melanoma it was -11.9% (active); in the assay with UACC-62 melanoma it was 4.74% (active); in the assay on SK-MEL-28 melanoma, 35%.

With `Oc1ccc2c(c1)CCc1ccccc1-2`, the growth in the assay on DU-145 prostate is 109%; in the assay on K-562 leukemia it was 121%; in the assay on MDA-MB-231 breast, 111%; in the assay on RXF 393 renal, 92.6%; in the assay with SF-268 CNS, 92.1%; in the assay on SF-295 CNS, 96.3%. The growth in the assay on SF-539 CNS was 89.9%; in the assay on UACC-257 melanoma, 99.2%; in the assay with M14 melanoma it was 102%; in the assay with HCT-15 colon, 92.6%; in the assay with HT29 colon it was 95%; in the assay with SNB-75 CNS, 56.1%. The growth is 102% with SNB-19 CNS; 95.9% in the assay with U251 CNS; 99.2% in the assay with PC-3 prostate; 97.8% in the assay on SK-MEL-5 melanoma; 104% in the assay on UACC-62 melanoma; 107% in the assay on LOX IMVI melanoma. Besides, in the assay with SK-MEL-28 melanoma, the growth is 105%.

For the compound `CCCCCCCCCCCC[n+]1ccc2ccccc2c1`, the growth in the assay with DU-145 prostate was 8.38% (active); in the assay on K-562 leukemia, -18.4% (active); in the assay on MDA-MB-231 breast, -18% (active); in the assay on RXF 393 renal, -6.08% (active); with SF-268 CNS, -72.7% (active); with SF-295 CNS, -40.3% (active). Moreover, the growth was -47.8% (active) with SF-539 CNS; -39.2% (active) in the assay with UACC-257 melanoma; -84.2% (active) in the assay with M14 melanoma; 25% in the assay with HCT-15 colon; 0.914% (active) in the assay with HT29 colon; -21% (active) in the assay with SNB-75 CNS. Further, the growth with SNB-19 CNS was -19.8% (active); with U251 CNS it was -53.5% (active); in the assay with PC-3 prostate, -34.1% (active); in the assay with SK-MEL-5 melanoma it was -93.7% (active); with UACC-62 melanoma, -62.1% (active); in the assay on LOX IMVI melanoma, -75% (active). Further, the growth in the assay with SK-MEL-28 melanoma was -28.6% (active).

On to `COc1cc(/C=C2\SC(=S)N(/C=C/c3nc4ccccc4[nH]c3=O)C2=O)cc(OC)c1OC`, for which the growth was 97.7% with DU-145 prostate; 88.1% with K-562 leukemia; 80.1% in the assay with MDA-MB-231 breast; 77.7% in the assay with RXF 393 renal; 77.5% in the assay with SF-268 CNS; 88.4% in the assay with SF-295 CNS. The growth with SF-539 CNS is 95.2%; with UACC-257 melanoma it was 79.2%; in the assay on M14 melanoma it was 75.4%; with HCT-15 colon, 91.7%; with HT29 colon it was 90.6%; in the assay with SNB-75 CNS, 66.9%. Further, the growth in the assay with SNB-19 CNS was 97.5%; in the assay with U251 CNS it was 81.8%; in the assay with PC-3 prostate, 95.2%; with SK-MEL-5 melanoma, 82.7%; in the assay with UACC-62 melanoma it was 81.9%; with LOX IMVI melanoma, 56.7%. Besides, in the assay with SK-MEL-28 melanoma, the growth is 90.5%.

`CC(=O)c1ccc2c(c1)CCc1ccccc1-2`: the growth in the assay with DU-145 prostate was 115%; in the assay on K-562 leukemia it was 115%; in the assay on MDA-MB-231 breast, 109%; in the assay on RXF 393 renal, 97.4%; with SF-268 CNS it was 101%; with SF-295 CNS, 94.2%. The growth in the assay on SF-539 CNS was 96.8%; in the assay with UACC-257 melanoma, 98.2%; with M14 melanoma it was 107%; in the assay with HCT-15 colon, 93.9%; in the assay with HT29 colon, 102%; in the assay on SNB-75 CNS, 87.1%. Moreover, the growth with SNB-19 CNS is 103%; with U251 CNS, 95.6%; with PC-3 prostate it was 100%; in the assay with SK-MEL-5 melanoma, 99.6%; with UACC-62 melanoma it was 109%; in the assay on LOX IMVI melanoma it was 113%. In the assay on SK-MEL-28 melanoma, the growth was 101%.

On to `Cc1onc(-c2ccccc2)c1C(=O)N/N=C/c1cc(Cl)cc(Cl)c1O`, for which the growth with DU-145 prostate is 44.6%; in the assay with K-562 leukemia it was 29.4%; in the assay on MDA-MB-231 breast, 34.4%; in the assay on RXF 393 renal, 64.1%; in the assay with SF-268 CNS, 34.1%; in the assay with SF-295 CNS it was -5.54% (active). Besides, the growth was 16.5% with SF-539 CNS; 17.4% in the assay on UACC-257 melanoma; 14.3% in the assay on M14 melanoma; 25.6% in the assay on HCT-15 colon; 42.2% with HT29 colon; 61.4% in the assay with SNB-75 CNS. In addition, the growth is 43.8% with SNB-19 CNS; 25% in the assay with U251 CNS; 46.2% in the assay with PC-3 prostate; 9.32% (active) with SK-MEL-5 melanoma; 10.9% with UACC-62 melanoma; 11.2% in the assay with LOX IMVI melanoma. Moreover, in the assay on SK-MEL-28 melanoma, the growth is 51.3%.

Regarding `O=C(Cc1nc2cc(Cl)c(Cl)cc2nc1CC(=O)c1cccnc1)c1cccnc1`, the growth in the assay on DU-145 prostate is 93.5%; in the assay with K-562 leukemia, 49.6%; in the assay with MALME-3M melanoma it was 65.5%; with RXF 393 renal, 87.9%; in the assay with SF-268 CNS, 82.2%; with SF-295 CNS, 94.1%. In addition, the growth is 78.7% in the assay with SF-539 CNS; 95.7% in the assay on UACC-257 melanoma; 76.5% in the assay with M14 melanoma; 57.2% in the assay on HCT-15 colon; 71.6% with HT29 colon; 88.4% with SNB-75 CNS. Moreover, the growth in the assay on U251 CNS was 89.3%; in the assay with PC-3 prostate it was 70.2%; in the assay with SK-MEL-5 melanoma, 81.7%; with UACC-62 melanoma, 71.4%; in the assay with LOX IMVI melanoma, 65.4%; in the assay with SK-MEL-28 melanoma it was 87.1%.
